Source: PubChem BioAssay (Tox21)
Activity calls are given as the source filed them. Entries that show only a call come without a potency. Calls come from the whole dose curve.
Potency is the fitted concentration of half-maximal effect.

Each molecule was assayed against Acetylcholinesterase (Homo sapiens) (UniProt P22303) (assay: Acetylcholinesterase (AChE) small molecule antagonists: enzyme-based qHTS assay (AID 1347397; note: nearly all actives have a fitted effect of over 55% in size)). Conditions: Potency: AChE enzyme activity inhibition; outcome: AChE enzyme activity inhibition; series mostly up to 115 µM.
Chain of Acetylcholinesterase (Homo sapiens) (P22303 whole entry, looked up): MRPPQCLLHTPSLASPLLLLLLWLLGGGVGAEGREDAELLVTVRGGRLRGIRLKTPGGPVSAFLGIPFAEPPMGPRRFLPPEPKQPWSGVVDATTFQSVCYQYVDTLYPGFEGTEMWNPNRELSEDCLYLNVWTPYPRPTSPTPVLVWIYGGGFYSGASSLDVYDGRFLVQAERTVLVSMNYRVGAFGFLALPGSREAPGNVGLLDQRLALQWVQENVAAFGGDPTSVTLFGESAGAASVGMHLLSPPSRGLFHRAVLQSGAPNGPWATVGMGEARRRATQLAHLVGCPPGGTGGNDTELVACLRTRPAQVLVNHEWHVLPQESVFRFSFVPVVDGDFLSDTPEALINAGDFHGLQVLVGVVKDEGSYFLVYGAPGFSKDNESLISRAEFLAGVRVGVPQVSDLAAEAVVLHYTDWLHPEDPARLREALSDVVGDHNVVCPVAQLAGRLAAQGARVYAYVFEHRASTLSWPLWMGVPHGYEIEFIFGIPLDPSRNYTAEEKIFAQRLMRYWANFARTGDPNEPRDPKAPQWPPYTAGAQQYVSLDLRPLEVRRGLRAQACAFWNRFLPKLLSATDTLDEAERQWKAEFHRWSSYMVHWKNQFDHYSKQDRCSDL
From the text: National Center for Advancing Translational Sciences [NCATS]
Division of Preclinical Innovation [DPI]
U.S. Environmental Protection Agency [EPA]
National Institutes of Environmental Health Sciences [NIEHS]
National Toxicology Program [NTP]
U.S. Food and Drug Administration [FDA]
Acetylcholinesterase (AChE) is the primary cholinesterase in the body that hydrolyzes a key neurotransmitter, acetylcholine. Inhibition of AChE activity can lead to neurotoxicity. The known inhibitors include organophosphorous pesticides (OP), chemical warfare agents, drugs, and various phytochemicals.
An enzyme-based assay with the recombinant human AChE and Amplite Colormetric acetylcholinesterase assay kit (AAT Bioquest, Sunnyvale, CA) was used to evaluate the chemicals in the Tox21 10K library that inhibit AChE activity. The assay uses 5, 5-dithiobis-(2-nitrobenzoic acid) (DTNB) to quantify the thiocholine produced from the hydrolysis of acetylthiocholine by AChE.
Tox21 Assay Protocol Summary:
For the enzyme-based AChE assay, recombinant human AChE (50 mU/mL) in 4 uL/well was dispensed into black, clear-bottom 1536-well plates using a Multidrop Combi dispenser (Thermo Scientific, MA). Then, 23 nL of compound or DMSO (vehicle control) was transferred into the assay plates by a Pintool Station (Wako Automation, CA). The plates were incubated for 30 min at room temperature, followed by the addition of 4 uL of colorimetric detection cocktail solution (DTNB, acetylthiocholine) into each well using a Flying Reagent Dispenser (Beckman Coulter, CA) and then 10 min incubation at room temperature.
With `CC(C)(C)NCC(O)c1cc(O)cc(O)c1` (stereo not given) the Potency was “inactive”.
`CN(N=O)C(=O)N[C@@H]1[C@@H](O)[C@H](O)[C@@H](CO)O[C@@H]1O` was tested, and the Potency was “inactive”.
For `OCC1CC=CCC1` (stereo not given), the Potency was “inactive”.
With `CCCCCCCCCCCCCCC` the Potency was “inactive”.
In the case of `CCCCCCCCCCCCCCCC(=O)OC[C@H](O)[C@H]1OC(=O)C(O)=C1O`, the Potency is reported as “inactive”.
`CCCCCCCC1CCCC1=O` (stereo not given) was tested, and the Potency was “inactive”.
`OCCOCCOCCOCCO` was tested, and the Potency was “inactive”.
With `NC(N)=NC(N)=NCCc1ccccc1` the Potency was “inactive”.
`COc1cc(/C=C/C(=O)CC(=O)/C=C/c2ccc(O)c(OC)c2)ccc1O` was tested, and the Potency was “inactive”.
For `COc1ccc(COC(C)=O)cc1`, the Potency was “inactive”.
With `CCCCCCCCCCCCI` the Potency was “inactive”.
With `OC[C@]1(O)OC[C@@H](O)[C@H](O)[C@@H]1O` the Potency was “inactive”.
`CC(C)(O)CCC(C)(C)O` was tested, and the Potency was “inactive”.
In the case of `Nc1c(CC(=O)O)cccc1C(=O)c1ccc(Br)cc1`, the Potency is reported as “inactive”.
With `CC(C)(O)c1ccc(CNC(=O)c2cccnc2Oc2ccc3nonc3c2)cc1` the Potency was “inactive”.
With `Nc1ccc(S(=O)(=O)Nc2ccccn2)cc1` the Potency was “inactive”.
For `O=c1c(-c2ccc(O)cc2)coc2cc(O)cc(O)c12`, the Potency was “inactive”.
With `C/C(=C\c1ccc(C(=O)O)cc1)c1ccc2c(c1)C(C)(C)CCC2(C)C` the Potency was “inactive”.
`Cc1ncc[nH]1` was tested, and the Potency was “inactive”.
With `CCOC(=O)[C@H](CCc1ccccc1)N[C@@H](C)C(=O)N1C(=O)N(C)C[C@H]1C(=O)O` the Potency was “inactive”.
In the case of `O=C1NC2NC(=O)NC2N1` (stereo not given), the Potency is reported as “inactive”.
In the case of `CC12CCC(CC1=O)C2(C)C` (stereo not given), the Potency is reported as “inactive”.
`Cc1cc(Br)ccc1NC(=O)CCl` was tested, and the Potency was “inactive”.
For `Cc1nn(C)c(Oc2ccccc2)c1/C=N/OCc1ccc(C(=O)OC(C)(C)C)cc1`, the Potency was “inactive”.
With `OCC(CO)(CO)CO` the Potency was “inactive”.
For `O=C1c2ccccc2C(=O)c2cc(S(=O)(=O)O)ccc21`, the Potency was “inactive”.
In the case of `CN(C)c1cc(NC(=O)CNC(C)(C)C)c(O)c2c1C[C@H]1C[C@H]3[C@H](N(C)C)C(=O)C(C(N)=O)=C(O)[C@@]3(O)C(=O)C1=C2O`, the Potency is reported as “inactive”.
With `CCCCCC(CC)OC(=O)CCCOc1ccc(Cl)cc1Cl` (stereo not given) the Potency was “inactive”.
In the case of `CCN=c1cc2oc3cc(NCC)c(C)cc3c(-c3ccccc3C(=O)OCC)c-2cc1C`, the Potency is reported as 17.8 µM (active).
With `CCCCC(CC)C(=O)OCCOCCOCCOC(=O)C(CC)CCCC` (stereo not given) the Potency was “inactive”.
For `Nc1ncnc2nc[nH]c12`, the Potency was “inactive”.
With `CC1(C)[C@H]2CC[C@]1(C)C(=O)C2` the Potency was “inactive”.
In the case of `Cc1ccc(C(=O)O)cc1`, the Potency is reported as “inactive”.
With `C=C(C)CC(C)(C)C` the Potency was “inactive”.
In the case of `Cc1ccc(S(=O)(=O)NC(=O)NC2CCCCCCC2)cc1`, the Potency is reported as “inactive”.
For `CCN(Cc1cccc(S(=O)(=O)O)c1)c1ccccc1`, the Potency was “inactive”.
With `CO[C@@]1(NC(=O)C(C(=O)O)c2ccc(O)cc2)C(=O)N2C(C(=O)O)=C(CSc3nnnn3C)CO[C@@H]21` (stereo not given in full) the Potency was “inactive”.
`CC(C)C(C)(C)C(C)(C)C(C)(C)S` was tested, and the Potency was “inactive”.
In the case of `CC1(C)C(=O)N(Cl)C(=O)N1Cl`, the Potency is reported as “inactive”.
`C=CC(O)CCCCC` (stereo not given) was tested, and the Potency was “inactive”.
